Experiment [1] relates to S. cerevisiae SK1 pCDA2-eGFP (USY613), sporulating. The experiment in a line: CDA2-GFP sporulation assay sensitivity score (z-score vs DMSO controls); higher = stronger inhibition of sporulation, active = hit call of the paper.
The subject of experiment [2] is S. cerevisiae NKY1551 his4x/his4B, sporulating. Briefly: HIS4 meiotic recombination assay sensitivity score (z-score vs DMSO controls); higher = stronger inhibition of sporulation/recombination, active = hit call of the paper.
Experiment [3] deals with S. cerevisiae AD1-9 (efflux-pump deficient), vegetative growth in YPD. Briefly: growth sensitivity score (doubling time z-score vs DMSO controls); higher = slower growth, strongly negative scores also mark growth inhibition (complete suppression), active = hit call of the paper. The method, boiled down: (§1)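 Yeast (Saccharomyces cerevisiae BY4741 and AD1-9) was grown in rich medium in microtiter plates from a starting OD600 of 0.065, with optical density read every 15 min over 24 hours. The growth sensitivity score was the difference between compound and solvent-only means, divided by the solvent-only standard deviation. Every experiment had eight solvent-only wells.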

Experiment [4] relates to S. cerevisiae BY4741 (wild-type), vegetative growth in YPD. The experiment is described as above. In outline: as §1

Where a name gives a salt, the structure may show the parent alone.
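Wherever CDA2-GFP sporulation assay sensitivity score (z-score vs DMSO controls) is given: active if sensitivity score above 5.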
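Wherever HIS4 meiotic recombination assay sensitivity score (z-score vs DMSO controls) is given: active if sensitivity score above 5.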

With `CN1CCN(C2=Nc3ccccc3Oc3ccc(Cl)cc32)CC1` [Loxapine succinate] (stock concentration (mM, diluted 1:100): 11), the “CDA2-GFP sporulation assay sensitivity score” value in experiment [1] is 2.27 (inactive). Besides, the “HIS4 meiotic recombination assay sensitivity score” value in experiment [2] is 7.41 (active). In addition, the growth sensitivity score in experiment [3] was 6.01 (active); in experiment [4] it was 1.9 (inactive).
The like results for `COc1nc(C)nc(Cl)c1NC1=NCCN1` [Moxonidine hydrochloride] (stock concentration (mM, diluted 1:100): 9.2) were, in that order, 0.6 (inactive), -0.58 (inactive), -1.22 (inactive) and 0.19 (inactive).
For the compound `C[C@]12C[C@H](O)[C@H]3[C@@H](CCC4=CC(=O)CC[C@@]43C)[C@@H]1CC[C@@H]2C(=O)CO` [Corticosterone] (stock concentration (mM, diluted 1:100): 10), in experiment [1], the “CDA2-GFP sporulation assay sensitivity score” value was 3.57 (inactive). Besides, the “HIS4 meiotic recombination assay sensitivity score” value in experiment [2] was 1.37 (inactive). For the same compound, the growth sensitivity score in experiment [3] is 2.14 (active); in experiment [4], -0.97 (inactive).
On to `CC(C)NCC(O)c1ccc(NS(C)(=O)=O)cc1` (stereo not drawn) [Sotalol hydrochloride] (stock concentration (mM, diluted 1:100): 8.8), for which the “CDA2-GFP sporulation assay sensitivity score” value in experiment [1] is -0.03 (inactive). Besides, in experiment [2], the “HIS4 meiotic recombination assay sensitivity score” value is -0.43 (inactive). Besides, the growth sensitivity score in experiment [3] is -0.51 (inactive); in experiment [4] it was -1.04 (inactive).
The like results for `CN(C)CCC(c1ccc(Cl)cc1)c1ccccn1` (stereo not drawn) [Chlorpheniramine] (stock concentration (mM, diluted 1:100): 10) were, in that order, -1.3 (inactive), 5.73 (active), -0.6 (inactive) and -0.56 (inactive).
For `CCOC(=O)C1=C(C)NC(C)=C(C(=O)OC)C1c1cccc([N+](=O)[O-])c1` (stereo not drawn) [Nitrendipine] (stock concentration (mM, diluted 1:100): 10) the same measures were 10.3 (active), 1.41 (inactive), 23.1 (active) and 1.09 (inactive).
For `CN(C)CCOC(c1ccccc1)c1ccccc1` [Diphenhydramine hydrochloride] (stock concentration (mM, diluted 1:100): 10) the same measures were 2.11 (inactive), 8.82 (active), 3.46 (active) and 0.81 (inactive).
For the compound `O=C(O[C@@H]1Cc2c(O)cc(O)cc2O[C@@H]1c1cc(O)c(O)c(O)c1)c1cc(O)c(O)c(O)c1` [Epigallocatechin gallate] (stock concentration (mM, diluted 1:100): 10), the “CDA2-GFP sporulation assay sensitivity score” value in experiment [1] is -1.44 (inactive). Further, in experiment [2], the “HIS4 meiotic recombination assay sensitivity score” value was 0.29 (inactive). In addition, the growth sensitivity score in experiment [3] is -3.35; in experiment [4], 0.97 (inactive).
The like results for `Cc1sc(N)c(C(=O)c2cccc(C(F)(F)F)c2)c1C` (stock concentration (mM, diluted 1:100): 10) were, in that order, 11.1 (active), 1.22 (inactive), 143 (active) and 9.52 (active).
For `COCC1=C(C(=O)OC(C)OC(=O)OC(C)C)N2C(=O)[C@@H](NC(=O)/C(=N\OC)c3csc(N)n3)[C@H]2SC1` (stereo partly drawn) [Cefpodoxime proxetil] (stock concentration (mM, diluted 1:100): 7.7) the same measures were -0.83 (inactive), -1.5 (inactive), -0.15 (inactive) and -1.13 (inactive).
For `CC(C(O)c1ccc(O)cc1)N1CCC(Cc2ccccc2)CC1` (stereo not drawn) [Ifenprodil] (stock concentration (mM, diluted 1:100): 9.2) the same measures were 16.1 (active), 4.63 (inactive), 44.9 (active) and 3.06 (active).
On to `NC(=O)OCC(COC(N)=O)c1ccccc1` [Felbamate] (stock concentration (mM, diluted 1:100): 14), for which the “CDA2-GFP sporulation assay sensitivity score” value in experiment [1] is -0.27 (inactive). In addition, the “HIS4 meiotic recombination assay sensitivity score” value in experiment [2] is -0.45 (inactive). The growth sensitivity score in experiment [3] is -0.62 (inactive); in experiment [4] it was -0.94 (inactive).
The like results for `Cc1occc(=O)c1O` [Maltol] (stock concentration (mM, diluted 1:100): 10) were, in that order, 1.2 (inactive), 0.46 (inactive), -1.16 (inactive) and -0.74 (inactive).
The like results for `CCOC(=O)[C@@]1(CCCCCCOc2ccc(Cl)cc2)CO1` [Etomoxir] (stock concentration (mM, diluted 1:100): 10) were, in that order, 5.49 (inactive), -1.14 (inactive), 8.16 (active) and 1.54 (inactive).
As to `CC[C@H]1OC(=O)[C@H](C)C(=O)[C@H](C)[C@@H](O[C@@H]2O[C@H](C)C[C@H](N(C)C)[C@H]2O)[C@](C)(OC)C[C@@H](C)C(=O)[C@H](C)[C@H]2N(CCCCn3cnc(-c4cccnc4)c3)C(=O)O[C@]12C` [Telithromycin] (stock concentration (mM, diluted 1:100): 10), the “CDA2-GFP sporulation assay sensitivity score” value in experiment [1] is 4.62 (inactive). Besides, the “HIS4 meiotic recombination assay sensitivity score” value in experiment [2] is 0.14 (inactive). Further, the growth sensitivity score in experiment [3] is 4.79 (active); in experiment [4], 0.09 (inactive).
The like results for `COc1ccc2c3c1O[C@H]1C[C@@H](O)C=C[C@@]31CCN(C)C2` [Galanthamine] (stock concentration (mM, diluted 1:100): 8.8) were, in that order, -0.36 (inactive), -0.9 (inactive), -1.27 (inactive) and 0.11 (inactive).
For `COC(=O)C1=C(C)NC(C)=C(C(=O)OC2CCCN(Cc3ccccc3)C2)C1c1cccc([N+](=O)[O-])c1` (stereo not drawn) [Benidipine hydrochloride] (stock concentration (mM, diluted 1:100): 6) the same measures were 4.32 (inactive), -1.2 (inactive), -3.4 and 1.95 (inactive).

Source of the values: the supplement of paper PMC3414501.
